# Screening data deposited in PubChem BioAssay by National Center for Advancing Translational Sciences (NCATS).
# Shown are actives, neighbours in structure and some others; about 12% of the full set was active somewhere.
# HCV inhibitor – HCV inhibition; 340,000 tested, 3.4% active; Potency, µM (doses to about 41.8 µM), for the others: at the top dose activity change, negative = inhibition, actives largely listed as inhibitors; Huh7.5.1 HCVcc-Cre infection, luciferase reporter, 44 h; further: on the % scale 0 is the no-effect control and ±100 the full control effect
#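 Luciferase read-out (15 sec integration) after a 15 min room-temperature substrate step quantifies HCVcc-Cre infection. Cells, 1,000 per well, had compound added 4 h post-plating, then virus at ~0.5 moi, and were cultured 44 h.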
# SARS PLpro yeast – blocks SARS-CoV papain-like protease in a yeast assay | S. cerevisiae expressing SARS-CoV PLpro, growth rescue | Potency, µM (series often up to 32.9 µM), for the others: top-dose activity, positive = growth rescue, actives largely listed as activators | 330,000 tested, 0.19% active | AID 485353; calls by dose curve; further: 0% is about no effect; nearly all actives have a fitted effect of over 55% in size
# NS1 inh – influenza NS1 inhibition; Potency, µM (doses to about 46.1 µM), inactives show top-dose activity, positive = more growth; 270,000 tested, 0.4% active; AID 2326; calls by dose curve; further: actives are rising curves; nearly all actives have a fitted effect of over 50% in size
#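 OD600 was taken as the measure of yeast growth restored by compound in an NS1-expressing S. cerevisiae strain. Cells had been washed out of glucose medium and diluted 1:100 into galactose -URA medium, pH 6.0.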
# Pf growth 96h – P. falciparum growth inhibition at 96 hours. P. falciparum luciferase reporter growth, 96 h. Potency, µM (top dose mostly 28.7 µM), for the others: top-dose activity change, negative = inhibition, most hits filed as inhibitors. 320,000 tested, 6.9% active; further: on the % scale 0 is the no-effect control and ±100 the full control effect
#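 96 h incubation, 37 C, 5% CO2, of luciferase-reporter P. falciparum-infected RBCs (2% hematocrit, 0.05% parasitemia final) with test compounds; endpoint luminescence.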
# AMA1 RON2 block – AMA1-RON2 (P. falciparum) interaction inhibition; 360,000 tested, 0.2% active; AID 720542; Potency, µM (doses to about 58.2 µM), without a hit: top-dose activity change, negative = inhibition, most hits filed as inhibitors; AlphaScreen AMA1-biotinylated RON2 peptide binding;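 further: 0% = vehicle wells and -100% = peptide control; nearly all actives have a fitted effect of over 45% in size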
#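 AMA1 (3D7) with his tag at 25 nM final met compounds first, then biotinylated RON2 peptide at 25 nM; detection used donor plus acceptor beads, 10 µg/mL apiece, read by AlphaScreen after 30 min at room temperature.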
# Pf growth 48h – P. falciparum growth inhibition at 48 hours (one generation); P. falciparum luciferase growth in erythrocytes, 48 h; Potency, µM (highest dose often 28.7 µM), without a hit: at the highest dose activity change, negative = inhibition, usual class: inhibitors; 310,000 tested, 5.9% active; further: on the % scale 0 is the no-effect control and ±100 the full control effect
#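 A one-generation exposure of luciferase-tagged malaria parasites in RPMI 1640/Albumax erythrocyte culture, 37 C and 5% CO2. Inhibition is inferred from decreased luminescence after adding detection reagent.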
# * hit, by the source's call; ? = inconclusive; nt = no result shown; ! = not confirmed by another sample; [ ] = another dose, or the depositor's remark. Unless noted, the call rests on the fitted dose curve; in most records, active means well fitted curve in the direction sought with a large enough effect; inconclusive means small, poorly fitted or top-dose-only effect, or another doubt; inactive means no such curve, though single readings can be large; an effect the other way counts as inactive or inconclusive. Potency means the concentration at half of the fitted maximal effect.
SMILES,HCV inhibitor,SARS PLpro yeast,NS1 inh,Pf growth 96h,AMA1 RON2 block,Pf growth 48h
CCCc1cc(-c2[nH]ncc2-c2ccc(C(=O)OCC)o2)c(O)cc1O,?,4.6%,?,7.1%,-4.6%,6.57µM*
O=C(CSc1nc2ccccc2o1)N1c2ccccc2Sc2ccc(C(F)(F)F)cc21,?,-1.9%,5.8%,?,-3.7%,13.1µM*
CCOC(=O)CC(=O)CSc1nc2ccccc2c(=O)n1-c1ccc(C(=O)N2CCOCC2)cc1,nt,6.0%,2.6%,nt,8.5%,1.65µM*
COc1ccc(CN=Cc2[nH]c3ccc(Br)c(Cl)c3c2O)cc1,3.2%,-17.3%,-29.3%,?,2.8%,3.7µM*
CC(=O)Nc1nc(C)c(-c2csc(Nc3cccc([N+](=O)[O-])c3)n2)s1,?,5.4%,2.0%,0.828µM*,5.7%,nt
CCNC(=O)NC(=O)C(C)Sc1nc2cc(C(=O)OC)ccc2c(=O)n1-c1ccccc1 (centres undefined),-5.1%,3.3%,4.9%,78.5%,-2.1%,20.5%
CN1CCN(Cn2cc(/C=C/C(=O)c3ccccc3)c3ccccc32)CC1,?,-29.3%,-102.3%,nt,-1.6%,178.6%
CCn1cc(C(=O)N[C@H](C(=O)NC(C)(C)CO)C(C)C)c(=O)c2cc3c(cc21)OCO3,-5.3%,0.2%,0.8%,8.28µM*,-2.3%,?
CCCCCCNC(=O)c1c(O)c2cccc3c2n(c1=O)CCC3,8.1%,-2.4%,-1.1%,?,6.4%,10.6%
O=C(Cc1ccc(Br)cc1)OCC(=O)N1CCOCC1,0.5%,7.0%,nt,nt,1.5%,nt
CCCOc1cc(N)ccc1C(=O)OCCN(CC)CC,24.5%,nt,nt,0.721µM*!,-0.2%,14.8%
O=C(Nc1ccc(N2CCOCC2)c(S(=O)(=O)Nc2ccccc2Cl)c1)c1ccccc1,?,2.3%,nt,?,-5.1%,10.4µM*
COCCn1c(C)cc(C2=NNC(=NC(C)(C)C)SC2)c1C,-5.6%,2.5%,10.4%,?,15.2%,11.7µM*
O=S(=O)(c1ccc(F)cc1)N1CCN(c2ccccn2)CC1,15.1%,-1.8%,2.3%,-0.3%,8.7%,7.0%
COC(=O)C1=C(c2ccc(-c3ccccc3)c(F)c2)C[C@@H]2CC[C@H]1N2C(=O)N1CCC(O)CC1,?,8.6%,nt,?,-5.2%,?
COc1ccccc1C(=O)OCCNC(=O)Cn1cnc2c1c(=O)n(C)c(=O)n2C,18.0%,1.9%,10.9%,16.7%,0.5%,23.7%
CC1CCc2nc3sc4c(c3c(N)c2C1)CCCC4 (centres undefined),?,-28.2%,-33.5%,336.4%,-6.8%,-67.8%
COc1ccccc1C1CCCN1Cc1nc(-c2cc3c(cc2Cl)OCO3)oc1C (centres undefined),-19.6%,-1.6%,5.9%,-13.1%,-11.0%,9.28µM*
OCCCNc1c2ccccc2nc2ccccc12,11.2µM*,-3.2%,-4.8%,28.0%,-0.4%,5.22µM*
CS(=O)(=O)c1ccc(-c2nnc(NC(=O)c3ccc(S(=O)(=O)N4CCCC4)cc3)o2)cc1,16.7%,17.2%,nt,7.38µM*,40.7%,13.1µM*
CCOc1ccccc1C(=O)Nc1ccccc1O,11.2µM*,-31.5%,-67.9%,nt,-17.6%,?
CC(C)c1ccccc1OCC(O)CN1CCN(S(=O)(=O)c2ccc([N+](=O)[O-])cc2)CC1 (centres undefined),12.6µM*,-4.3%,-15.6%,2.62µM*,?,3.7µM*
CC1CCN(C(=O)C(=O)Nc2sc3c(c2C(N)=O)CC(C)(C)OC3)CC1,7.9%,2.4%,5.7%,18.7%,61.4%,14.4%
COc1ccccc1C1CCCN1Cc1nc(-c2ccc(C)s2)oc1C (centres undefined),?,-0.9%,1.2%,4.6%,-5.2%,4.65µM*
Cn1c(SCC2CCCO2)nnc1-c1cccc([N+](=O)[O-])c1 (centres undefined),23.2%,0.5%,-4.9%,-28.6%,10.9%,45.1%
SMILES,HCV inhibitor,SARS PLpro yeast,NS1 inh,Pf growth 96h,AMA1 RON2 block,Pf growth 48h
O=C(O)c1c(Cl)c(Cl)c(Cl)c(Cl)c1C(=O)Nc1ccc2cn[nH]c2c1,nt,nt,-5.5%,nt,nt,nt
C=CCNc1cnn(-c2ccc(C)cc2)c(=O)c1Sc1ccc(C)cc1,?,-0.5%,-9.7%,?,-1.8%,?
O=[N+]([O-])c1ccc(Cl)c([N+](=O)[O-])c1,?,nt,nt,?,?,10.4µM*
COc1ccc(-c2cn[nH]c2-c2ccc(OCc3ccc(F)cc3)cc2O)cc1OC,?,-0.1%,8.3%,-6.3%,41.7%,10.4µM*
Cc1ccc([C@H]2N[C@]3(CCCN(Cc4ccc(F)cc4)C3=O)[C@H]3C(=O)N(C)C(=O)[C@@H]23)cc1,nt,nt,nt,nt,-15.9%,nt
S=c1[nH]nc(CSCCOc2ccc(Cl)cc2Cl)o1,13.9%,0.1%,-38.3%,24.6%,109.7%,9.3%
O=C(CCC1CCCC1)N[C@@H](Cc1ccc(O)cc1)C(=O)O,-6.6%,-0.6%,4.6%,0.0%,6.0%,53.0%
CCOC(=O)c1c(-n2c(C)cc(C=O)c2C)sc2c1CCCC2,?,-12.3%,-67.9%,?,-15.2%,?
COc1ccc(C(=O)Nc2ccc3oc(-c4cccnc4)nc3c2)cc1OC,-3.9%,-0.8%,3.5%,?,0.0%,?
CS[C@]12C(=O)C[C@]3(C)[C@@H](CC[C@@]3(O)C(=O)CO)[C@@H]1CCC1=CC(=O)CC[C@]12C,nt,nt,-10.8%,nt,nt,nt
CC(C)NC(=O)c1ccc2c(c1)N(Cc1ccccc1)C(=O)C(C)(C)O2,-27.8%,-6.2%,11.3%,145.6%,-1.8%,?
CS(=O)(=O)Nc1ccc(Nc2c3ccccc3nc3ccccc23)cc1,nt,nt,-7.8%,nt,nt,nt
CCc1cccc(NS(=O)(=O)c2ccc3c(c2)n(C)c(=O)n3C)c1,?,-1.0%,0.5%,4.65µM*,1.2%,-13.9%
CC(=O)N1N=C(c2c(-c3ccccc3)c3cc(C)ccc3[nH]c2=O)CC1c1ccco1 (centres undefined),?,-6.4%,-9.9%,5.22µM*,1.9%[11.6 µM],14.7µM*
CCCCCCCCCCCC(=O)N1CC(=O)NC(=O)C1,5.0%,0.1%,1.6%,?,2.7%,26.4%
O=[N+]([O-])c1cccn2cc(-c3ccc(Br)cc3)nc12,?,-3.0%,-6.4%,4.65µM*,?,?
OC(CCN1CCCCC1)c1ccc(-c2ccccc2)cc1 (centres undefined),?,-2.4%,1.7%,4.65µM*,13.9%,nt
Clc1ccccc1CSC1=NCCN1,-8.1%,0.7%,-2.8%,23.0%,-10.5%,14.7µM*
COc1ccc(C(=O)Nc2ccc(N3CCCC3)cc2)cc1,-23.9%,-12.8%,10.2%,4.15µM*,-5.7%,nt
